We go through 17 compounds from PubChem BioAssay (EPA / NIEHS).

What all share (details): mRNA level, 48 h; actives raise or lower the signal
Read-out in test [1]: MicroRNA 122 (MIR122), gene 406906
The test is described as follows: LTEA_HepaRG_MIR122: Life Technologies and Expression Analysis (LTEA) Assay for MicroRNA 122 (MIR122) using HepaRG (AID 2283516). Note: the transcript read is the microRNA miR-122. A digest of the protocol: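 HepaRG, 48 h exposure, 8-pt half-log from 100 uM, 0.5% DMSO; TaqMan qRT-PCR; bidirectional fit vs DMSO.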

Read-out in test [2]: matrix metalloproteinase-10 (MMP10), MMP10 (gene 4319)
Nature of the test: LTEA_HepaRG_MMP10: Life Technologies and Expression Analysis (LTEA) Assay for matrix metalloproteinase-10 (MMP10) using HepaRG (AID 2283517). A digest of the protocol: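 Differentiated HepaRG cells in serum-free induction medium exposed 48 h in duplicate to 8-point half-log series up to 100 uM in 0.5% DMSO. mRNA quantified by qRT-PCR, normalised to ACTB, GAPDH, POLR2A; bidirectional fit versus DMSO.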

Read-out in a further test: MYC, MYC (gene 4609)
The test is described as follows: LTEA_HepaRG_MYC: Life Technologies and Expression Analysis (LTEA) Assay for MYC using HepaRG (AID 2283518). A digest of the protocol: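 Expression changes were scored by TaqMan qRT-PCR with ACTB, GAPDH and POLR2A normalization. Cultures in serum-free induction medium received duplicate 8-point concentration series, highest 100 uM, for 48 h; DMSO (0.5%) served as baseline.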

Read-out in test [3]: matrix metalloproteinase-3 (MMP3), MMP3 (gene 4314)
Nature of the test: LTEA_HepaRG_MMP3: Life Technologies and Expression Analysis (LTEA) Assay for matrix metalloproteinase-3 (MMP3) using HepaRG (AID 2283519). A digest of the protocol:
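HepaRG cells (~100,000/well) in serum-free induction medium were dosed in duplicate for 48 h with an 8-point half-log series from 100 uM, 0.5% DMSO. MMP3 mRNA was quantified by Fluidigm TaqMan qRT-PCR, normalized to three housekeeping genes.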

Read-out in test [4]: Paternally Expressed 10 (PEG10), PEG10 (gene 23089)
Nature of the test: LTEA_HepaRG_PEG10: Life Technologies and Expression Analysis (LTEA) Assay for Paternally Expressed 10 (PEG10) using HepaRG (AID 2283520). A digest of the protocol:
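Chemicals tested on HepaRG cells for 48 h, highest concentration 100 uM. PEG10 expression assessed by qRT-PCR relative to DMSO control.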

Read-out in test [5]: Nuclear factor NF-kappa-B p105 subunit (Homo sapiens) (UniProt P19838)
Nature of the test: LTEA_HepaRG_NFKB1: Life Technologies and Expression Analysis (LTEA) Assay for Nuclear Factor Kappa B Subunit 1 (NFKB1) using HepaRG (AID 2283521).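 Note: TaqMan qRT-PCR transcript normalised to ACTB GAPDH and POLR2A housekeeping genes.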 The method in brief:
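NFKB1 transcript was measured by TaqMan qRT-PCR on Fluidigm arrays, normalised to three housekeeping genes and fitted in both directions against 0.5% DMSO. HepaRG cells were dosed in duplicate for 48 h in serum-free induction medium, eight half-log steps from 100 uM.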

Read-out in test [6]: Protein phosphatase 2A (PPP2R4), PTPA (gene 5524)
The test is described as follows: LTEA_HepaRG_PPP2R4: Life Technologies and Expression Analysis (LTEA) Assay for Protein phosphatase 2A (PPP2R4) using HepaRG (AID 2283522). A digest of the protocol: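 Gene-expression endpoint in HepaRG hepatic cells: 48 h treatment across eight half-log concentrations up to 100 uM in 0.5% DMSO. PPP2R4 mRNA by qRT-PCR, normalized to three endogenous control genes.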

Read-out in test [7]: solute carrier (SLC22A1), SLC22A1 (gene 6580)
The test is described as follows: LTEA_HepaRG_SLC22A1: Life Technologies and Expression Analysis (LTEA) Assay for solute carrier (SLC22A1) using HepaRG (AID 2283524). A digest of the protocol: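 Differentiated human HepaRG cells in serum-free induction medium, exposed 48 h in duplicate to 8-point half-log series from 100 µM top in 0.5% DMSO. SLC22A1 mRNA by TaqMan qRT-PCR normalized to ACTB, GAPDH, POLR2A; bidirectional fit versus DMSO.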

Read-out in test [8]: Pyruvate Dehydrogenase Kinase 4 (PDK4), PDK4 (gene 5166)
Nature of the test: LTEA_HepaRG_PDK4: Life Technologies and Expression Analysis (LTEA) Assay for Pyruvate Dehydrogenase Kinase 4 (PDK4) using HepaRG (AID 2283525). The method in brief:
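HepaRG cells plated 48 h, then switched to serum-free induction medium and exposed in duplicate for 48 h to 8 half-log concentrations from 100 uM in 0.5% DMSO. PDK4 mRNA measured by qRT-PCR, normalized to ACTB, GAPDH and POLR2A; bidirectional fit versus DMSO.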

Read-out in test [9]: Phosphatase and tensin (PTEN), PTEN (gene 5728)
Nature of the test: LTEA_HepaRG_PTEN: Life Technologies and Expression Analysis (LTEA) Assay for Phosphatase and tensin (PTEN) using HepaRG (AID 2283523). A digest of the protocol: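 HepaRG cells, 48 h after plating, exposed in duplicate for 48 h in serum-free induction medium to 8 half-log concentrations up to 100 uM (0.5% DMSO). PTEN mRNA by qRT-PCR, normalized to ACTB, GAPDH, POLR2A; bidirectional fit versus DMSO.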

Structures are written as SMILES. Some compounds were tested as several samples or in several runs, with calls that do not always agree. The source made the active and inactive calls. Rule for the calls: active = hit-call score of the fitted dose curve at least 0.9, where 1 is the maximum; inactive = score below 0.9.

Chain of Nuclear factor NF-kappa-B p105 subunit (Homo sapiens) (P19838 whole entry, looked up): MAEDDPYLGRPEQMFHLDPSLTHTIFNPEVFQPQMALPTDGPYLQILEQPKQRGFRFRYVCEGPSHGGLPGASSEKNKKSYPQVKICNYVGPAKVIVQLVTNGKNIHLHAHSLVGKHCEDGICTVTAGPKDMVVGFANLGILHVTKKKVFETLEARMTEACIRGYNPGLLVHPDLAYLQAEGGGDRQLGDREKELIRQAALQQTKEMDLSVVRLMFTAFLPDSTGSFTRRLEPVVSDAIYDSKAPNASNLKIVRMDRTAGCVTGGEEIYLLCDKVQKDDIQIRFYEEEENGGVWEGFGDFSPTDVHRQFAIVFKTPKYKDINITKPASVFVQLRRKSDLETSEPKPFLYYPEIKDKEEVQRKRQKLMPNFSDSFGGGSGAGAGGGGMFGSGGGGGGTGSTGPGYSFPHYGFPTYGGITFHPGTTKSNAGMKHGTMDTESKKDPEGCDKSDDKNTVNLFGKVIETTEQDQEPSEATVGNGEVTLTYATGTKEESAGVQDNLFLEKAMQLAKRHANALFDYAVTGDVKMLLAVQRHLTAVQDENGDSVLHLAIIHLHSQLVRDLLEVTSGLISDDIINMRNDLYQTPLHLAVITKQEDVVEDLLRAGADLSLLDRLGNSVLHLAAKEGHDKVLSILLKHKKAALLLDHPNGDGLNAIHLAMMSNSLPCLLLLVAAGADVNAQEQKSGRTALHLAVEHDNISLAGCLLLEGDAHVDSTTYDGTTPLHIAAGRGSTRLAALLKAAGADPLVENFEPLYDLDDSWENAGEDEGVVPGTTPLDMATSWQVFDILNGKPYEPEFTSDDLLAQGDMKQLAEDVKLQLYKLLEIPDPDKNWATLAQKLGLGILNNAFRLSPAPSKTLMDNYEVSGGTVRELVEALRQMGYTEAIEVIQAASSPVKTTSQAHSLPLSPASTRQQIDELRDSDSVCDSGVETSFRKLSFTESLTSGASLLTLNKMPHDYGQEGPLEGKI

`O=C(O)c1cc(Oc2ccc(C(F)(F)F)cc2Cl)ccc1[N+](=O)[O-]`: the outcome in [1] is “inactive”; in test [2] it was “inactive”; with MYC, MYC (gene 4609) it was “inactive”; in [3], “inactive”; in [5] it was “inactive”; in test [6] it was “inactive”. The compound was classed as inactive in test [7]. Besides, the values for the AC50 in test [4] and in test [8] were 50 µM (active) and 42.1 µM (active), respectively.
For `S=C1NCCN1`, the outcome in [1] was “inactive”; in [2], “inactive”; with MYC, MYC (gene 4609), “inactive”; in test [3], “inactive”; in [4], “inactive”; in test [5] it was “inactive”. Besides, the compound was classed as inactive in [6], in [9], in test [7] and in [8].
In the case of `CCCSP(=O)(OCC)Oc1ccc(Br)cc1Cl` (stereo unspecified), the outcome is “inactive” in [1]; “inactive” in [2]; “inactive” in the test with MYC, MYC (gene 4609); “inactive” in [3]; “inactive” in test [4]; “inactive” in test [5]. In addition, the call in test [6], in test [9], in [7] and in test [8] was inactive.
Regarding `C[N+]1(C)CCCCC1`, the outcome in test [1] was “inactive”; in test [2], “inactive”; with MYC, MYC (gene 4609), “inactive”; in test [3], “inactive”; in [4], “inactive”; in [5], “inactive”. The call in [6], in test [7] and in [8] was inactive.
On to `CCOP(=O)(NC(C)C)Oc1ccc(SC)c(C)c1` (stereo unspecified), for which the outcome is “inactive” in test [1]; “inactive” in test [2]; “inactive” in the test with MYC, MYC (gene 4609); “inactive” in [3]; “inactive” in test [5]; “inactive” in test [6]. In addition, the result in test [9], in [7] and in test [8] was inactive. In test [4], the AC50 was 50 µM (active).
In the case of `N#CSCSC#N`, the AC50 in test [1] was 65.1 µM (active); in test [2] it was 83 µM (active); in test [7], 74.2 µM (active). In addition, the outcome in the test with MYC, MYC (gene 4609) is “inactive”; in [3], “inactive”; in test [4], “inactive”; in test [5], “inactive”; in [6] it was “inactive”; in test [9], “inactive”. The outcome in [8] was inactive.
Turning to `CCCCOC(=O)[C@@H](C)Oc1ccc(Oc2ccc(C#N)cc2F)cc1`, the outcome in test [1] is “inactive”; in test [2], “inactive”; with MYC, MYC (gene 4609), “inactive”; in test [3], “inactive”; in [4], “inactive”; in [5] it was “inactive”. For the same compound, the compound was called inactive in test [6], in [9] and in test [7]. Besides, the AC50 in test [8] is 49.8 µM (active).
For the compound `CC(C)[C@H](C(=O)O[C@H](C#N)c1cccc(Oc2ccccc2)c1)c1ccc(Cl)cc1`, the outcome is “inactive” in [1]; “inactive” in test [2]; “inactive” in the test with MYC, MYC (gene 4609); “inactive” in [5]; “inactive” in test [6]; “inactive” in [9]. Moreover, the result in test [7] and in test [8] was inactive. The results for the AC50 in test [3] and in test [4] were 50 µM (active) and 30.3 µM (active), respectively.
Regarding `CCOC(=O)CC(SP(=O)(OC)OC)C(=O)OCC` (stereo unspecified), the outcome in test [1] was “inactive”; in test [2], “inactive”; with MYC, MYC (gene 4609) it was “inactive”; in test [3], “inactive”; in test [4] it was “inactive”; in [5], “inactive”. Moreover, the compound was classed as inactive in test [6] and in [7]. The AC50 in test [8] is 22 µM (active).
For `CCCOc1nn(C(=O)NS(=O)(=O)c2ccccc2C(=O)OC)c(=O)n1C`, the outcome in test [1] is “inactive”; in test [2], “inactive”; with MYC, MYC (gene 4609), “inactive”; in test [3], “inactive”; in [4], “inactive”; in [5] it was “inactive”. Further, the compound was called inactive in test [6], in test [7] and in test [8].
For the compound `CON=C(C(=O)OC)c1ccccc1CON=C(C)c1cccc(C(F)(F)F)c1`, the outcome in test [1] was “inactive”; in [2] it was “inactive”; with MYC, MYC (gene 4609), “inactive”; in test [3], “inactive”; in test [4], “inactive”; in test [5], “inactive”. Also, the outcome in [6] and in test [8] was inactive. Besides, in [7], the AC50 is 50 µM (active).
As to `COP(=O)(OC)C(O)C(Cl)(Cl)Cl` (stereo unspecified), the outcome was “inactive” in [1]; “inactive” in test [2]; “inactive” with MYC, MYC (gene 4609); “inactive” in test [3]; “inactive” in test [4]; “inactive” in test [5]. Further, the compound was classed as inactive in test [6], in [7] and in test [8].
With `CCCOCC(=Nc1ccc(Cl)cc1C(F)(F)F)n1ccnc1`, the AC50 in [1] is 17.1 µM (active); in test [2], 78.7 µM (active); with MYC, MYC (gene 4609), 50 µM (active); in test [3], 84.3 µM (active); in [4] it was 28.3 µM (active); in test [6] it was 80.7 µM (active). Besides, the AC50 was 81.8 µM (active) in test [9], 21.4 µM (active) in test [7] and 11.5 µM (active) in test [8]. In test [5], the compound was called inactive.
For the compound `CN(C)[C@@H]1C(=O)C(C(N)=O)=C(O)[C@@]2(O)C(=O)C3=C(O)c4c(O)cccc4[C@@](C)(O)[C@H]3[C@H](O)[C@@H]12`, the outcome in [1] is “inactive”; in [2] it was “inactive”; with MYC, MYC (gene 4609), “inactive”; in test [3], “inactive”; in test [4], “inactive”; in [6] it was “inactive”. Besides, the outcome in test [7] and in test [8] was inactive. Also, in test [3], the AC50 is 5.76 µM (active).
Regarding `CCOP(=S)(OCC)SCCSCC`, the outcome in test [1] is “inactive”; in test [2], “inactive”; in the test with MYC, MYC (gene 4609) it was “inactive”; in test [3], “inactive”; in [4], “inactive”; in [5] it was “inactive”. Moreover, the compound was classed as inactive in test [6], in test [7] and in test [8].
As for `CC1=NNC(=O)N(/N=C/c2cccnc2)C1`, the outcome in test [1] is “inactive”; in test [2] it was “inactive”; with MYC, MYC (gene 4609), “inactive”; in test [3], “inactive”; in test [4], “inactive”; in test [5], “inactive”. Moreover, the compound was classed as inactive in test [6], in test [7] and in test [8].
As for `CNC(=O)ON=C(SC)C(=O)N(C)C`, the outcome was “inactive” in test [1]; “inactive” in [2]; “inactive” with MYC, MYC (gene 4609); “inactive” in [3]; “inactive” in [4]; “inactive” in test [5]. For the same compound, the result in [6], in [9], in test [7] and in [8] was inactive.

The AC50 is the midpoint of the concentration-response curve, whichever way the signal moves.
